Compounds with a hit are over-represented: about 1.3% of the library has one in this group of screens.
PKM2 activator – increases activity of human pyruvate kinase M2; Potency, µM (titrated, usually from 57.5 µM), without a hit: at the highest dose activation, most hits filed as activators; hit rate 0.34% among 260,000; purified PKM2, Kinase-Glo ATP luminescence, activation; response scale: 0% is enzyme alone, no compound; P14618; further: potency means the concentration at half of the fitted maximal effect; on the % scale 0 is the no-effect control and ±100 the full control effect; nearly all actives have a fitted effect of over 55% in size
Target sequence (P14618 whole entry, looked up): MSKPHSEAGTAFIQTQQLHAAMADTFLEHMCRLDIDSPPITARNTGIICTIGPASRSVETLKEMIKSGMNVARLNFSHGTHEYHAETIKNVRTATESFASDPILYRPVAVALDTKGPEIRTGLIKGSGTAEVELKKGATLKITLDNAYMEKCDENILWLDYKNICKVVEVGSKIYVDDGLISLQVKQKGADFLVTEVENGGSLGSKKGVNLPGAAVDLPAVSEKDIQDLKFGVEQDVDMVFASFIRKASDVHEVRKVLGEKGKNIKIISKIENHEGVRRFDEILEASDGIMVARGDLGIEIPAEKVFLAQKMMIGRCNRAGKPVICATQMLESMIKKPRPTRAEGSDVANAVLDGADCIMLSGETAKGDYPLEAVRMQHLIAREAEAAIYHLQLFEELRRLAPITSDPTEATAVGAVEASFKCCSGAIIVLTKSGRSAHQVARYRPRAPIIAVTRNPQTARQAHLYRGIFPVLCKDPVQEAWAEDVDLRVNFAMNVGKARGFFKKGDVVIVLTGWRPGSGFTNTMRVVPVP
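ATP formation by purified human PK-M2, quantified via coupled luciferase luminescence after 1 h at room temperature with 0.1 mM ADP and 0.5 mM PEP final.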
a7 integrin act – activates integrin-mediated alleviation for muscular dystrophy | hit rate 0.064% among 350,000 | Potency, µM (top dose mostly 38.3 µM), inactives show at the top dose activation, hits mostly activators | AID 624291 | alpha7betagal myoblasts, beta-gal FDG fluorescence, 48 h;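 further: potency means the concentration at half of the fitted maximal effect; 100% = response of the positive control SU9516; nearly all actives have a fitted effect of over 60% in size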
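alpha7betagal+/- myoblasts (passage 13, 250/well) treated 48 h at 37C with compounds at 1:260 dilution of DMSO stock. Lysed, then beta-galactosidase activity read as FDG fluorescence (ex 480/em 540) after 30 min, with pre-read for autofluorescence.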
BRCA1 expr act – BRCA1 expression activation; AID 624202; hit rate 1.1% among 380,000; Potency, µM (titrated, usually from 46.1 µM), for inactives: at the top dose activation, usual class: activators; MCF7-BRCA1-FFLuc reporter, luminescence, 48 h; response scale: scaled: vehicle 0%, 10 µM genistein 100%; further: potency means the concentration at half of the fitted maximal effect; nearly all actives have a fitted effect of over 80% in size
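48 h compound treatment of MCF7-BRCA1-FFLuc cells (phenol-red free MEM, 37 °C), then 15 min with luciferase substrate and luminescence imaging.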
Apoferritin bind – candidate novel general anesthetic via apoferritin binding | apoferritin/1-aminoanthracene competitive binding, fluorescence | Potency, µM (series often up to 77.5 µM), for the others: top-dose activity change, negative = displacement, usual class: inhibitors | hit rate 0.074% among 350,000 | AID 485281; further: potency means the concentration at half of the fitted maximal effect; on the % scale 0 is the no-effect control and ±100 the full control effect; nearly all actives have a fitted effect of over 20% in size
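Horse-spleen apoferritin (10 uM) in 50% saturated 1-aminoanthracene in PBS was incubated 10 min at room temperature with compound. Fluorescence (ex 380, em 535 nm) was normalized to free and bound 1-AMA, with concentration-response fitted by a four-parameter Hill equation.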
IL2 activator – activators of IL-2; IL-2 activation reporter assay, cell-based qHTS; stimulated with anti-CD3/CD4/CD28 beads; in transgenic mouse T cells; hit rate 0.065% among 360,000; activation, % (series mostly up to about 46 µM); in the data active means activation above about 50%; inconclusive means mostly about 30% to 49%; further: 0% is about no effect
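Readout is EGFP and DsRed signal by fluorescent plate cytometry after 18 h at 37 degrees C. Transgenic mouse T cells (750/well) received compound for 60 min before bead stimulation (anti-CD3, anti-CD4, anti-CD28); memory T cells served as non-tolerant control.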
The depositor's hits bear a star; ? = inconclusive; . = not tested or not shown. Unless noted, the call rests on the fitted dose curve; in most records, active means well fitted curve in the direction sought with a large enough effect; inconclusive means small, poorly fitted or top-dose-only effect, or another doubt; inactive means no such curve, though single readings can be large; an effect the other way counts as inactive or inconclusive.

SMILES | PKM2 activator | a7 integrin act | BRCA1 expr act | Apoferritin bind | IL2 activator
Cc1cnc(NC(=O)CSc2nnc(COc3ccccc3)o2)s1 | 1% | -20% | -17% | -11% | 1
O=C(/C=C/c1ccc2c(c1)OCCO2)c1ccccc1 | -18% | 4% | 7.1µM* | -9% | -1
O=C(NC1CCCCC1)C(=O)c1c[nH]c2ccccc12 | 2% | 16% | 13µM* | 4% | 2
COc1cccc(-c2nnc(NC(=O)c3cccs3)s2)c1 | -1% | 27% | 4µM* | -6% | 0
C/C(=N\Nc1nnc2c3ccccc3n(C)c2n1)c1ccc(C)o1 | -4% | -16% | -6% | 1% | -2
CCCCc1c(O)nc2sc3cc(OC)ccc3n2c1=O | -1% | -11% | 11µM* | -9% | -1
CCOC(=O)c1cccc(C2=CC(=O)C[C@H](c3ccc(OC)cc3)C2)c1 | . | -10% | 11µM* | . | 1
Cc1ccc(C)c(NC(=O)CSc2ncc3c(n2)-c2ccc(Cl)cc2N(C)S3(=O)=O)c1 | . | . | . | 0% | .
N#Cc1ccccc1OCc1nnc(-c2ccccc2Br)o1 | -3% | 1% | ? | -7% | 1
COc1cc(C)ccc1OCc1cc(C(=O)NCc2ccncc2)no1 | -13% | 2% | 7.9µM* | -21% | -1
COC(=O)c1cccc(-n2c(C)cc(/C=C3\SC(=O)NC3=O)c2C)c1 | . | 10% | 10µM* | . | -2
COc1ccccc1NC(C)C(=O)c1c[nH]c2ccccc12 (stereo not given) | . | . | 13µM* | . | .
CC(C)(C)NC(=O)CSc1nc(-c2ccc(F)cc2)cs1 | 8% | 4% | ? | -18% | 1
Nc1ncc(O)c(N)n1 | . | . | . | -4% | .
CCNc1nc(C#N)nc(Nc2ccccc2)n1 | . | . | -45% | . | .
CSCC[C@H](NC(=O)[C@H](CC(C)C)N1CCC(NC(=O)[C@@H](NC(=O)[C@H](Cc2ccccc2)NC(=O)[C@H](CO)NC(=O)[C@H](CC(=O)O)NC(=O)[C@@H](N)CCCCN)C(C)C)C1=O)C(N)=O (stereo not given in full) | . | . | . | -5% | .
Cc1ccccc1NC(=O)c1ccc2c(c1)N(C)CCS2 | -10% | -9% | ? | -4% | -2
Brc1ccc(-c2nnc(-c3ccco3)o2)cc1 | -2% | 8% | ? | -6% | -3
CCCC(=O)Nc1ccc(C(=O)COC(=O)C2CC2)cc1 | . | ? | 10µM* | . | 2
Cc1ccc(S(=O)(=O)N(C)CCCN(C)c2nc(-c3cccs3)nc3ccccc23)cc1 | . | . | -5% | . | .
CCC[C@H](NC(=O)[C@H](Cc1ccc(O[S+](=O)([O-])O)cc1)NC(=O)OC(C)(C)C)C(=O)NCC(=O)N[C@@H](Cc1c[nH]c2ccccc12)C(=O)N[C@@H](CCC)C(=O)N[C@@H](CC(=O)OCCc1ccccc1)C(=O)O | . | . | . | 3% | .
CCOC(=O)N1CC(C)N(/[N+]([O-])=N/Oc2ccc([N+](=O)[O-])cc2[N+](=O)[O-])CC1C (stereo not given) | . | . | . | -16% | .
CC(=O)N1CCN(C(=O)c2ccc(-c3cccc(C(F)(F)F)c3)o2)CC1 | . | 7% | -7% | . | -4
Cc1cc(NC(=O)c2ccc(NC(=O)C(C)Oc3ccccc3)cc2)no1 (stereo not given) | 2% | 6% | 13µM* | -2% | 0
Cc1cccc(NC(=O)C2C3CCCCC32)c1 (stereo not given) | 0% | 8% | 10µM* | -11% | 0
SMILES | PKM2 activator | a7 integrin act | BRCA1 expr act | Apoferritin bind | IL2 activator
O=C(Cc1ccccc1)c1ccc(N2CCOCC2)cc1 | . | 26% | 11µM* | . | 0
Cc1ccc2cc(NC(=O)Cc3ccccc3)ccc2n1 | -7% | -25% | 4.5µM* | 7% | 0
Cc1ccc(NC(=S)c2ccccc2)cc1 | -2% | 4% | 1.3µM* | -16% | 2
C=CCn1cc(/C=C/c2cc[n+](C)cc2)c2ccccc21 | -4% | -56% | -45% | 95% | 457*
O=C(NCc1ccccn1)Nc1ccc(Cl)cc1Cl | -2% | -8% | 7.9µM* | -3% | 0
CCNC(=O)CSc1nc(-c2ccc(F)cc2)cs1 | -1% | 5µM* | ? | -7% | 0
Cc1ccc(-c2nnc(NC(=O)c3ccco3)s2)cc1 | -19% | -3% | 2.2µM* | -5% | 0
CC(C)(C)c1ccc(NC(=O)CC2(C(F)(F)F)OCCO2)cc1 | 23% | 9% | 3.5µM* | ? | 2

Compound activity (PubChem BioAssay)
